Experimental findings from PubChem BioAssay (NCATS) are described below.

Inconclusive results are not listed. Values without a mark were called inactive. The source made the active and inactive calls. Unless noted, calls come from the whole dose curve; as a rule, active = well fitted curve in the direction sought with a large enough effect in the repeat runs; inconclusive = weak or mixed curves; inactive = no such curve, though single readings can be large; an effect the other way counts as inactive or inconclusive.

Assay [1] in a line: A High-Content qHTS Against Drug Library for the Identification of Small Molecules that Inhibit DYT1 Early Onset Primary Dystonia-Associated Cell Pathology (AID 1645839; calls by dose curve; note: series mostly up to about 46 µM). A digest of the protocol:
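High-content imaging quantified EGFP-TorsinA mislocalization in HEK293-derived cells inducibly expressing DYT1 mutant torsinA, after 48 h exposure to compound given together with tetracycline induction. Cell count served as a toxicity channel alongside %pathology.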

Assay [2] deals with Cytochrome P450 2D6 (Homo sapiens) (UniProt P10635). Kind of assay: Cytochrome P450 family 2 subfamily D member 6 (CYP2D6) small molecule antagonists: luciferase biochemical (cell-free) qHTS assay (AID 1645840). For activity change, negative = inhibition: series mostly up to about 57 µM; % is set by controls: 0 for no effect and ±100 for the full control effect. Note: nearly all actives have a fitted effect of over 55% in size. Note: potency is the fitted concentration of half-maximal effect. A digest of the protocol:
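P450-Glo CYP2D6 system: proluciferin substrate converted by enzyme to luciferin, read by luminescence proportional to activity. Enzyme-substrate mix with compound 10 min at room temperature, then NADPH regeneration 1 h before detection reagent.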

Assay [3] concerns the target Cytochrome P450 2C9 (Homo sapiens) (UniProt P11712). The assay can be described thus: Cytochrome P450 family 2 subfamily C member 9 (CYP2C9) small molecule antagonists: luciferase biochemical (cell-free) qHTS assay (AID 1645842). For activity change, negative = inhibition: series mostly up to about 57 µM; % is set by controls: 0 for no effect and ±100 for the full control effect. Note: nearly all actives have a fitted effect of over 55% in size. Note: potency is the fitted concentration of half-maximal effect. The essentials:
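P450-Glo CYP2C9 system: proluciferin substrate with enzyme in mix containing 0.4% BSA, 10 min at room temperature, then NADPH regeneration solution added and incubated 1 h at 37C. Detection reagent stopped reaction; luminescence read after 20 min as RLU.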

A short description of assay [4]: Primary qHTS for inhibitors of nuclear receptor binding SET domain protein 2 (NSD2) in an isogenic RCH-ACV NSD2 p.E1099K mutant (9B) (AID 1645876; active = well fitted curve in the direction sought with a large enough effect; an effect the other way counts as inactive or inconclusive; note: nearly all actives have a fitted effect of over 70% in size; for activity change, negative = viability loss: % is set by controls: 0 for no effect and ±100 for the full control effect).
Assay [5] can be described thus: Primary qHTS for inhibitors of nuclear receptor binding SET domain protein 2 (NSD2) in an RCH-ACV wild type WT cells (2C) (AID 1645877; active = well fitted curve in the direction sought with a large enough effect; an effect the other way counts as inactive or inconclusive; note: nearly all actives have a fitted effect of over 70% in size; for activity change, negative = cell killing: % is set by controls: 0 for no effect and ±100 for the full control effect).

Sequence of Cytochrome P450 2C9 (Homo sapiens) (P11712 whole entry, looked up): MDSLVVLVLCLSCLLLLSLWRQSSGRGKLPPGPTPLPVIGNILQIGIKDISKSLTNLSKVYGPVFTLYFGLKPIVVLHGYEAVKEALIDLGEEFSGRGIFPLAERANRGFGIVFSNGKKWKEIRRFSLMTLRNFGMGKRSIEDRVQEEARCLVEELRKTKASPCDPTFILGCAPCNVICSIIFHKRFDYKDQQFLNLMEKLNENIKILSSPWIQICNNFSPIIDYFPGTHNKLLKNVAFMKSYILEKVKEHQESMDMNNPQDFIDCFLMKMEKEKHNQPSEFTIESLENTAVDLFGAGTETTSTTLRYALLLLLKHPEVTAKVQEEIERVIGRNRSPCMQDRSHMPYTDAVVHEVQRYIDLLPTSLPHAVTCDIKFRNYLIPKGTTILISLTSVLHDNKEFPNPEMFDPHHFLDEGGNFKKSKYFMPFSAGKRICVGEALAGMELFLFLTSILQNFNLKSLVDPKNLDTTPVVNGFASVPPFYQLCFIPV
Sequence of Cytochrome P450 2D6 (Homo sapiens) (P10635 whole entry, looked up): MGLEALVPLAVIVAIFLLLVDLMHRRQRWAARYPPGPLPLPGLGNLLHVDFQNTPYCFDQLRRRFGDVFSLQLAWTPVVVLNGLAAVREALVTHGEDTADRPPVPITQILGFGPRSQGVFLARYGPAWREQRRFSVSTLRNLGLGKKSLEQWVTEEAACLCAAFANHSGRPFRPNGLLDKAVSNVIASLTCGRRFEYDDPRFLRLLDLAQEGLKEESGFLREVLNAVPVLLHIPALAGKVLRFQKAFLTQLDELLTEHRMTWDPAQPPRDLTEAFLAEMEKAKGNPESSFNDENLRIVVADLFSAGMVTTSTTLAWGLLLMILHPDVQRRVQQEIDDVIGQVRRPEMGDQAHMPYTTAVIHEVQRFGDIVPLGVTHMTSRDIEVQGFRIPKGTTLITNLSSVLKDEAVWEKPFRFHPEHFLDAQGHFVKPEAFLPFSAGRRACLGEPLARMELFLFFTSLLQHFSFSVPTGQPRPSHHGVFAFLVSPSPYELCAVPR

Take `O=C(O)Cc1sc(-c2ccccc2)nc1-c1ccc(Cl)cc1`: the Potency entry in assay [1], in assay [2], in assay [4] and in assay [5] was “inactive” in each case. The Potency in assay [3] is 4.9 µM (active).

As to `NCC(=O)CCC(=O)O`, the Potency result in assay [1], in assay [2], in assay [3], in assay [4] and in assay [5] was “inactive” in each case.

Regarding `O=C(Oc1ccccc1C(=O)O)c1ccccc1O`, the Potency entry in assay [1], in assay [2], in assay [3], in assay [4] and in assay [5] was “inactive” each time.

On to `O=Cc1ccccc1C=O`, for which the Potency entry in assay [1], in assay [2], in assay [3], in assay [4] and in assay [5] was “inactive” in each case.

Take `Oc1cccc(O)c1`: the Potency entry in assay [1], in assay [2], in assay [3], in assay [4] and in assay [5] was “inactive” in each case.

Regarding `CC1(C)CO[C@@H](CC(=O)O)CN1`, the Potency entry in assay [1], in assay [2], in assay [3], in assay [4] and in assay [5] was “inactive” throughout.

As to `CCCCC/C(C=O)=C\c1ccccc1`, the Potency result in assay [1], in assay [2], in assay [3], in assay [4] and in assay [5] was “inactive” each time.

As for `COc1cc(C)c(Cc2cnc(N)nc2N)cc1OC`, the Potency entry in assay [1], in assay [2], in assay [3], in assay [4] and in assay [5] was “inactive” in each case.

With `[O-][n+]1cccc(CO)c1`, the Potency result in assay [1], in assay [2], in assay [3], in assay [4] and in assay [5] was “inactive” in each case.

As to `COC(=O)[C@H]1[C@H]2C[C@@H]3c4[nH]c5cc(OC)ccc5c4CCN3C[C@H]2C[C@@H](OC(=O)COc2ccc(OC)cc2)[C@@H]1OC`, the Potency entry in assay [1], in assay [3], in assay [4] and in assay [5] was “inactive” each time. Moreover, the Potency in assay [2] is 9.77 µM (active).

In the case of `CCCCCCCCCCCCCCCCCCOCC(O)CO` (stereo not given), the Potency entry in assay [1], in assay [2], in assay [3], in assay [4] and in assay [5] was “inactive” throughout.

On to `Nc1ccc(S(=O)(=O)Nc2nccs2)cc1`, for which the Potency entry in assay [1], in assay [2], in assay [3], in assay [4] and in assay [5] was “inactive” in each case.

Consider `CC(O)CN(CCN(CC(C)O)CC(C)O)CC(C)O` (stereo not given), for which the Potency entry in assay [1], in assay [2], in assay [3], in assay [4] and in assay [5] was “inactive” each time.

In the case of `Cc1ncc(COP(=O)(O)O)c(C=O)c1O`, the Potency entry in assay [1], in assay [2], in assay [3], in assay [4] and in assay [5] was “inactive” each time.

For the compound `CCOc1ccc2ccccc2c1C(=O)N[C@@H]1C(=O)N2[C@@H]1SC(C)(C)[C@@H]2C(=O)O`, the Potency entry in assay [1], in assay [2], in assay [3], in assay [4] and in assay [5] was “inactive” each time.

Turning to `CN(C)CCCO[C@@H]1[C@H]2OC(C)(C)O[C@H]2O[C@@H]1C(O)CO` (stereo not given in full), the Potency entry in assay [1], in assay [2], in assay [3], in assay [4] and in assay [5] was “inactive” each time.

As to `NS(=O)(=O)c1cc2c(cc1C(F)(F)F)NC(Cc1ccccc1)NS2(=O)=O` (stereo not given), the Potency entry in assay [1], in assay [2], in assay [3], in assay [4] and in assay [5] was “inactive” each time.

Consider `N[C@H](C(=O)O)c1ccc(O)cc1`, for which the Potency entry in assay [1], in assay [2], in assay [3], in assay [4] and in assay [5] was “inactive” throughout.

Take `CC/C=C(\C(=O)N[C@@H]1C(=O)N2C(C(=O)OCOC(=O)C(C)(C)C)=C(COC(N)=O)CS[C@H]12)c1csc(N)n1`: the Potency entry in assay [1], in assay [2], in assay [4] and in assay [5] was “inactive” each time. Moreover, the Potency in assay [3] was 15.5 µM (active).

As to `COc1cc(C(=O)N2CCOCC2)cc(OC)c1OC`, the Potency entry in assay [1], in assay [2], in assay [3], in assay [4] and in assay [5] was “inactive” each time.

As for `O=C1c2c(O)cccc2Cc2cccc(O)c21`, the Potency result in assay [1], in assay [2], in assay [3], in assay [4] and in assay [5] was “inactive” in each case.

`O=C1O[C@H](CO)[C@@H](O)[C@H](O)[C@H]1O`: the Potency entry in assay [1], in assay [2], in assay [3], in assay [4] and in assay [5] was “inactive” in each case.

In the case of `Cn1cc[nH]c1=S`, the Potency entry in assay [1], in assay [2], in assay [3], in assay [4] and in assay [5] was “inactive” each time.

Consider `Cc1cccc(C)c1NC(=O)CN(CC(=O)O)CC(=O)O`, for which the Potency result in assay [1], in assay [2], in assay [3], in assay [4] and in assay [5] was “inactive” in each case.

In the case of `N[C@@H](CSSC[C@H](N)C(=O)O)C(=O)O`, in assay [1], the % pathology change, negative = correction was 10.2% [at 0.369 µM]. Also, the figures for the activity change, negative = inhibition in assay [2] and in assay [3] were -1.65% [at 0.91 µM] and 15.4% [at 0.91 µM], respectively. Also, the activity change, negative = viability loss in assay [4] is -6.57% [at 0.588 µM]. In addition, in assay [5], the activity change, negative = cell killing is 2.98% [at 0.588 µM].

As for `CC12CCC(CC1)C(C)(C)O2`, the Potency entry in assay [1], in assay [2], in assay [3], in assay [4] and in assay [5] was “inactive” each time.

For the compound `COc1ccc(S(=O)(=O)Nc2nnc(CC(C)C)s2)cc1`, the Potency entry in assay [1], in assay [2], in assay [4] and in assay [5] was “inactive” each time. For the same compound, the Potency in assay [3] was 21.9 µM (active).

On to `CC1(C)[C@@H]2CC[C@@]1(C)C(=O)C2`, for which the Potency result in assay [1], in assay [2], in assay [3], in assay [4] and in assay [5] was “inactive” each time.

Regarding `COc1ccc2cc1Oc1cc3c(cc1OC)CC[N+](C)(C)[C@H]3Cc1ccc(cc1)Oc1c(OC)c(OC)cc3c1[C@@H](C2)[N+](C)(C)CC3`, the Potency entry in assay [1], in assay [2], in assay [3], in assay [4] and in assay [5] was “inactive” each time.

As for `C[C@@H](O)[C@H](N)C(=O)O`, the Potency entry in assay [1], in assay [2], in assay [3], in assay [4] and in assay [5] was “inactive” throughout.

Regarding `Oc1cn2c(n1)Nc1ccc(Cl)c(Cl)c1C2`, the Potency entry in assay [1], in assay [2], in assay [4] and in assay [5] was “inactive” in each case. For the same compound, in assay [3], the Potency is 6.74 µM (active).

Consider `O=c1[nH]cnc2c1ncn2[C@@H]1O[C@H](CO)[C@@H](O)[C@H]1O`, for which the Potency result in assay [1], in assay [2], in assay [3], in assay [4] and in assay [5] was “inactive” throughout.
